Composite z-score and z-score data for 17 compounds are collected here from PubChem BioAssay.

Test [1] is described as follows: small molecules captured by biotinylated probe aFSTL3 – biochemical, small-molecule microarray, fluorescence 635/667, stem cell growth factor project, primary screen (AID 1064).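 Also: measures binding of the biotinylated anti-FSTL3 antibody to printed compounds.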 The conditions noted are these: higher = more signal.
Test [2] can be described thus: binders from COS7 lysate, DM2A8 probe, primary screen, torsin A project, cell lysate, small-molecule microarray, fluorescence 635/667 (AID 1065). The following applies: higher = more signal, COS7 lysate expressing mutant human TOR1A.
The nature of test [3]: small molecules captured by biotinylated probe aFGF2 – biochemical, small-molecule microarray, fluorescence 635/667, stem cell growth factor project, primary screen (AID 1067).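 Also: measures binding of biotinylated aFGF2 protein to printed compounds on slides; z-score merges feature fluorescence and signal-to-noise across triplicate slides.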 The following applies: higher = more signal.
The nature of test [4]: small molecules captured by biotinylated probe aFGF10 – biochemical, small-molecule microarray, fluorescence 635/667, stem cell growth factor project, primary screen (AID 1071).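 Also: score merges 667 nm spot intensity and signal to noise from triplicate slides.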 The conditions noted are these: higher = more signal.
Test [5] deals with Neurogenic locus notch homolog protein 2 (Homo sapiens) (UniProt Q04721). The experiment in a line: small molecules binding Notch2 protein – biochemical, small-molecule microarray, 635 nm fluorescence, stem cell growth factors, primary screen (AID 1073). The following applies: higher = more signal.
The target in test [6] is Pro-neuregulin-1, membrane-bound isoform (Homo sapiens) (UniProt Q02297). Nature of the test: small molecules binding neuregulin-1 protein – biochemical, small-molecule microarray, fluorescence 635/667, psychiatric disease protein project, primary screen (AID 1075).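 Also: score combines 667 nm spot fluorescence with signal to noise.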 The following applies: NRG1 binding, 635 nm fluorescence, higher = more signal.
For test [7], the system named is Neuregulin-1 EGF-like domain. The experiment in a line: small molecules binding NRG1 EGF domain – biochemical, small-molecule microarray, 635 nm fluorescence, primary screen (AID 1081).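 Also: binding of the protein to compounds printed on small-molecule microarray slides.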 The conditions noted are these: higher = more signal.
Test [8] is described as follows: FRG1 expression reporter modulators in myotubes – cell-based, C2C12 myotubes, firefly/Renilla luciferase, luminescence, FRG1 inhibition for FSHD, primary screen (AID 1084). The following applies: FRG1 promoter luciferase, higher = more signal, called active from +8 up or from −8 down.
Test [9] can be described thus: small molecules captured by biotinylated probe aFST – biochemical, small-molecule microarray, fluorescence 635/667, stem cell growth factor project, primary screen (AID 1086).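 Also: score merges 667 nm fluorescence with signal-to-noise of each printed compound spot.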 The following applies: higher = more signal.
A short description of test [10]: binders of probe aHhip on microarray, primary screen, stem cell growth factor project, biochemical, small-molecule microarray, fluorescence 635/667 (AID 1087).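 Also: score merges spot fluorescence at 667nm with spot signal to noise ratio.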 The conditions noted are these: higher = more signal.

Active and inactive are the calls of the source.

Neurogenic locus notch homolog protein 2 (Homo sapiens), sequence (Q04721 whole entry, looked up, canonical isoform): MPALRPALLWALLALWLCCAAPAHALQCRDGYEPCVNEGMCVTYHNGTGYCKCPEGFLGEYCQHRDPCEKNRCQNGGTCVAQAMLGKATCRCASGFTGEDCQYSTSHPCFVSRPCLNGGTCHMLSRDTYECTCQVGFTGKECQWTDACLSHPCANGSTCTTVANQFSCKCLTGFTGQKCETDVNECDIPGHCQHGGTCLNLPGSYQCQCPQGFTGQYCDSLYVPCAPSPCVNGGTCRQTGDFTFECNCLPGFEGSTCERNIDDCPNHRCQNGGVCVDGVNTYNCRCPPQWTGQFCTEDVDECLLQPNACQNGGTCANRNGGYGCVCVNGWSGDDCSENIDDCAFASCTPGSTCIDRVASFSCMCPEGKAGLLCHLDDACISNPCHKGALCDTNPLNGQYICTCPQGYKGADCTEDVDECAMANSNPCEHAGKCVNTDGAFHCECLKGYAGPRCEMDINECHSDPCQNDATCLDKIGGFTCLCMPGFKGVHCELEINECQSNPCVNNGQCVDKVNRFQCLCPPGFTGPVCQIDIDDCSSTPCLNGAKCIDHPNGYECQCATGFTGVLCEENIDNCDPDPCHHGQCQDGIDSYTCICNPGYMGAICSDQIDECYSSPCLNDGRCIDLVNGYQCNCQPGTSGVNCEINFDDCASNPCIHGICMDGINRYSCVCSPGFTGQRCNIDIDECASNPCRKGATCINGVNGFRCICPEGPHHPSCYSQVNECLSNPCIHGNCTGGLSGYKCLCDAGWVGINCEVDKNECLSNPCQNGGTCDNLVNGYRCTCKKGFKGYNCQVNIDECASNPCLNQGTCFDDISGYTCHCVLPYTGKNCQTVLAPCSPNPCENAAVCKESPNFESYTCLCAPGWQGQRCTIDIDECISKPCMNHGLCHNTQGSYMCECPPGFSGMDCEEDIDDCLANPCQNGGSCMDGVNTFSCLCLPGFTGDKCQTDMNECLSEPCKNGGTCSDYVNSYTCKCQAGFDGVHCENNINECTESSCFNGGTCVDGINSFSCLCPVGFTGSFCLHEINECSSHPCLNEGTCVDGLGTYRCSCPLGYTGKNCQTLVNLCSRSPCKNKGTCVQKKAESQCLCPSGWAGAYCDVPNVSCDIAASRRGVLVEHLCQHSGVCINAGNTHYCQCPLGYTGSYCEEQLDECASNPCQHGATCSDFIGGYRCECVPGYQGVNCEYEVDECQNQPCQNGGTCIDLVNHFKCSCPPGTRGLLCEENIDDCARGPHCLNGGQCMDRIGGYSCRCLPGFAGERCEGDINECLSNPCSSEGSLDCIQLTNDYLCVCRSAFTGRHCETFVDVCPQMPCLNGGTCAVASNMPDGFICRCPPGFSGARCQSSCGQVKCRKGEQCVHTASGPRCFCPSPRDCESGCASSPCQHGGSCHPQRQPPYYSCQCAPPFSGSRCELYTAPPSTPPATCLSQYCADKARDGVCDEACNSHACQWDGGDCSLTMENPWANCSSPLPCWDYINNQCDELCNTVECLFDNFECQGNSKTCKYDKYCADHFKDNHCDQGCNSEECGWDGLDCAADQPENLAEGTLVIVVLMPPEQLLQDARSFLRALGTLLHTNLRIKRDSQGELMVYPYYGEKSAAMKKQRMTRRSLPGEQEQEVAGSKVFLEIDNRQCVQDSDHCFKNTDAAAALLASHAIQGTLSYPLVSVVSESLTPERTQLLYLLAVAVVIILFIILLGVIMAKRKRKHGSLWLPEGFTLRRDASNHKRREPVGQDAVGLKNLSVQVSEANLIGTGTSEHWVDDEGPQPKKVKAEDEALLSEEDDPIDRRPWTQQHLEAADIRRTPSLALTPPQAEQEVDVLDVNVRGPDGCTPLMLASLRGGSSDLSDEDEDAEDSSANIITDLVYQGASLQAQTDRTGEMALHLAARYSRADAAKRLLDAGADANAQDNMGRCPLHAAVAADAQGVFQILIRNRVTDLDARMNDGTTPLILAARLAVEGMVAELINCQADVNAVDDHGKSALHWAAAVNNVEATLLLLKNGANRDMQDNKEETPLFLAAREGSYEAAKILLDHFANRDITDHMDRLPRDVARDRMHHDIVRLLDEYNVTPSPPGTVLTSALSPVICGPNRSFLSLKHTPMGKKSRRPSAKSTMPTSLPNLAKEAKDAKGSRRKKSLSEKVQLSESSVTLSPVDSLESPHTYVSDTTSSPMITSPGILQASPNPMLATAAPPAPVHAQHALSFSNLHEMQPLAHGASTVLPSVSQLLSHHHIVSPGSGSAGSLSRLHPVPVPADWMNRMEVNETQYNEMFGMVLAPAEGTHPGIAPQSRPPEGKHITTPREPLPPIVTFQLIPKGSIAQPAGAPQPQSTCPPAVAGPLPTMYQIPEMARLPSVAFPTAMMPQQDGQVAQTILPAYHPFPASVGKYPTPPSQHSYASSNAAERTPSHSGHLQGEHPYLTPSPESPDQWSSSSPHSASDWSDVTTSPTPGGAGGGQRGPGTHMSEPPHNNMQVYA
Pro-neuregulin-1, membrane-bound isoform (Homo sapiens), sequence (Q02297 whole entry, looked up, the tested form may be a part, canonical isoform): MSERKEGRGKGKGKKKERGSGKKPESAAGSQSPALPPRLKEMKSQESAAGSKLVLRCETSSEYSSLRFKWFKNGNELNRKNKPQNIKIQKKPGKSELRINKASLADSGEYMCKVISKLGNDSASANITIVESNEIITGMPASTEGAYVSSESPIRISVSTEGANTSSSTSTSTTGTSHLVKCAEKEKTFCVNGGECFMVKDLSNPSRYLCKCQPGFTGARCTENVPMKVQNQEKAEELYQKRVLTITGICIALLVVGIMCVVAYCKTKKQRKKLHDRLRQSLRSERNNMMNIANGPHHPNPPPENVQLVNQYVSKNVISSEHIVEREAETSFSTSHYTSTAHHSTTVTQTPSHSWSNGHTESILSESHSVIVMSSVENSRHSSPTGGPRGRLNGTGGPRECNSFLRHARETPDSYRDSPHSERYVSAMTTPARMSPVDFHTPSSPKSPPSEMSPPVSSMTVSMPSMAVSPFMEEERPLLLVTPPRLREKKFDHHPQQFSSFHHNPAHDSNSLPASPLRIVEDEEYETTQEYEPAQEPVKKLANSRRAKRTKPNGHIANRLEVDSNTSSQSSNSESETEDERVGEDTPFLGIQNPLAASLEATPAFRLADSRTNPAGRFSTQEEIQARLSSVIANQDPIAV

In the case of `CC[C@H]1C2=C3C(CC[C@H]4C(OCc5ccc(F)cc5C(F)(F)F)OC[C@](C)([C@@H]34)N(C(=O)OC(C)(C)C)C2)C2COC(=O)OCC21` (stereo not given in full), the composite z-score in test [1] was 0.0488; in [2], -0.377; in [3], 0.0246; in test [4], 0.112; in test [5], 1.25; in test [6], 1.47. The composite z-score in [7] was 0.874; in test [9], 1.73; in test [10] it was -0.0047. Besides, in [8], the z-score is 1.82 (inactive).

For the compound `CC(C)(C)OC(=O)CC[C@]1(C(=O)N2CCOCC2)N=C(c2ccc(OCCCO)cc2)O[C@H]1c1ccccc1`, the composite z-score was -0.209 in [1]; 0.177 in test [2]; -0.0601 in [3]; 0.724 in test [4]; 0.819 in test [5]; 0.526 in [6]. In addition, the composite z-score in test [7] worked out at 0.548; in [9], 0.534; in test [10] it was 0.0695. In test [8], the z-score was -2.64 (inactive).

On to `COCCCNC(=O)[C@@]1(Sc2ccc(C)cc2)CC(=O)N(Cc2cc(C(F)(F)F)cc(C(F)(F)F)c2)[C@@H]1c1ccc(CO)cc1`, for which the composite z-score in test [1] is 0.0028; in [2] it was 0.525; in test [3], -0.144; in test [4], -0.29; in test [5], 0.0762; in test [6], 1.22. Also, the composite z-score in test [7] is 0.875; in test [9], -0.168; in test [10] it was 0.213. The z-score in [8] was -0.42 (inactive).

`COc1ccc([Si](C)(C)[C@@H]2[C@@H](CC(=O)N3CCC[C@H]3CO)O[C@]3(C(=O)N(Cc4ccc(N5C(=O)c6cccc7cccc5c67)cc4)c4ccccc43)[C@H]2C)cc1`: the composite z-score is -0.629 in test [1]; 0.847 in test [2]; -0.0563 in test [3]; 0.995 in test [4]; 0.733 in test [5]; 1.5 in test [6]. Besides, the composite z-score is 0.976 in test [7], 0.622 in test [9] and -0.216 in [10]. The z-score in test [8] was -1.5 (inactive).

For `CC(C)(C)OC(=O)CC[C@]1(C(=O)NCCN2CCOCC2)N=C(c2ccc(OCCCO)cc2)O[C@H]1c1ccccc1N=[N+]=[N-]`, the composite z-score came out at 0.85 in test [1]; 1.55 in test [2]; 0.105 in test [3]; 0.606 in test [4]; 0.1 in test [5]; 1.72 in test [6]. For the same compound, the figures for the composite z-score in test [7], in test [9] and in [10] were 1.39, 0.778 and 0.913, respectively. The z-score in test [8] is 4.57 (inactive).

Take `CN1C(=O)C2C=CC(C(O)Cc3ccccc3)N(N(c3ccccc3)c3ccccc3)C2C1=O` (stereo not given): the composite z-score worked out at 0.135 in test [1]; 0.147 in [2]; 0.0295 in test [3]; 0.837 in test [4]; 0.602 in [5]; 0.503 in test [6]. For the same compound, the composite z-score in [7] was 1.11; in [9], 0.654; in test [10] it was 0.107. The z-score in test [8] is 0.357 (inactive).

On to `O=C1NC(=O)C2C1C=CC(C(O)c1cc(C(F)(F)F)cc(C(F)(F)F)c1)N2Nc1ccc(Cl)cc1Cl` (stereo not given), for which the composite z-score is 0.812 in [1]; 0.623 in test [2]; 0.277 in [3]; 0.404 in test [4]; 0.351 in [5]; 1.45 in [6]. The composite z-score in test [7] is 0.766; in test [9] it was 0.881; in [10], -0.0346. The z-score in [8] is -0.166 (inactive).

For `C=CCN1C(=O)[C@@]2(O[C@@H](CCO)[C@H]([Si](C)(C)c3ccc(OC)cc3)[C@H]2C)c2cc(N3C(=O)c4ccccc4Oc4ccccc43)ccc21`, the composite z-score in test [1] is -0.033; in [2], 0.0892; in [3] it was -0.0491; in [4], 0.907; in test [5], 0.166; in test [6], 0.402. The composite z-score in test [7] is 0.882; in test [9], -0.204; in test [10] it was -0.261. Besides, in [8], the z-score is -1.94 (inactive).

Take `COC(=O)Cn1c(C(=O)N2CCCC2)cc2c1C[C@H]1CN(C(=O)c3ccccc3)[C@@](Cc3ccc(F)cc3)(C(=O)OC)[C@@H]21`: the composite z-score in test [1] is -0.366; in test [2], 0.281; in [3] it was -0.0329; in [4], 0.0839; in test [5], 0.358; in test [6] it was 2. For the same compound, the composite z-score is 1.07 in test [7], 0.131 in test [9] and 0.0845 in test [10]. The z-score in test [8] was -0.566 (inactive).

For `Cc1ccc(C(C)CC(O)C2C=CC3C(=O)N(c4ccccc4)C(=O)C3N2Nc2ccc(C(C)C)cc2)o1` (stereo not given), the composite z-score in test [1] amounted to 1.15; in test [2], 1.05; in test [3], 0.102; in test [4], 0.712; in test [5], 1.58; in test [6], 1.93. Also, the composite z-score was 0.765 in test [7], 0.992 in test [9] and -0.0772 in [10]. In addition, the z-score in [8] is 0.543 (inactive).

For `CCCC[C@@H]1C[C@H]1[C@@H](NC(=O)c1ccccc1)c1ccc(Cl)cc1`, the composite z-score in test [1] was 1.22; in [2], -0.657; in [3] it was -0.196; in [4], -2.08; in [5], -2; in [6], -0.596. Moreover, the composite z-score in test [7] was 1.36; in test [9], -0.833; in test [10] it was -0.134. Further, the z-score in [8] is 1.62 (inactive).

As to `CC=CC(O)C1C=CC2C(=O)N(c3ccccc3)C(=O)C2N1Nc1ccccc1` (stereo not given), the composite z-score in test [1] was 0.393; in test [2] it was 0.274; in test [3], -0.0114; in test [4], 1.02; in [5], 1.68; in test [6] it was 1.91. Further, the composite z-score was 1.29 in test [7], 1.14 in [9] and -0.0852 in [10]. Further, the z-score in [8] is 0.568 (inactive).

Take `[N-]=[N+]=NCc1ccccc1[C@H]1OC(c2ccc(OCCCO)cc2)=N[C@@]1(CCS(=O)(=O)c1ccccc1)C(N)=O`: the composite z-score in test [1] was 0.573; in test [2], 1.33; in test [3], 0.145; in test [4], 0.763; in test [5], 1.65; in [6], 2.03. Further, the composite z-score was 1.36 in test [7], 0.805 in [9] and -0.0645 in [10]. Besides, the z-score in test [8] was 4.66 (inactive).

As to `O=C1c2ccccc2[C@](Cc2ccccc2I)(C(=O)NCCN2CCOCC2)[C@H](c2ccc(CO)cc2)N1Cc1ccccc1`, the composite z-score in test [1] was -0.0634; in test [2], 0.783; in [3], -0.0356; in test [4], 0.699; in test [5], 1.33; in test [6], 1.1. The values for the composite z-score in test [7], in test [9] and in test [10] were 1.33, 0.983 and 0.519, respectively. For the same compound, the z-score in [8] is -3.84 (inactive).

Consider `C[C@H]1C2=C3C(CC[C@H]4C(OCc5ccc(F)cc5C(F)(F)F)OC[C@](C)([C@@H]34)N(C(=O)OC(C)(C)C)C2)C2COC(=O)OCC21` (stereo not given in full), for which the composite z-score is 0.42 in [1]; -0.119 in test [2]; -0.0325 in test [3]; 0.226 in [4]; 1.43 in test [5]; 1.71 in test [6]. In addition, the composite z-score was determined as 1.03 in [7], 1.61 in test [9] and 0.44 in [10]. Besides, the z-score in test [8] is 2.53 (inactive).

Regarding `COC(=O)C(CC#Cc1ccc2c(c1)[C@]1(C(=O)N2)[C@H](C(=O)O)[C@H]2C(=O)O[C@H](c3ccccc3)[C@H](c3ccccc3)N2[C@@H]1c1ccccc1OCCO)C(=O)OC`, the composite z-score in test [1] was 0.232; in test [2] it was 0.63; in test [3] it was 0.0762; in test [4] it was 1.12; in test [5], 0.866; in test [6], 1.27. Also, the composite z-score in test [7] worked out at 1.21; in test [9] it was 0.451; in test [10], 0.275. Also, the z-score in test [8] was 0.483 (inactive).

Take `C=C[C@H](COC(C)=O)NS(=O)(=O)c1ccc(Br)cc1`: the composite z-score in [1] is -0.127; in [2] it was -0.256; in test [3], -0.151; in test [4], -0.286; in [5], -0.506; in test [6], 0.241. Besides, the composite z-score in [7] is 0.656; in test [9] it was 0.0509; in [10], -0.0618. Further, in [8], the z-score is 1.54 (inactive).
